Here are results for 13 compounds from PubChem BioAssay (NCI).

SMILES strings stand for the structures. Compounds without any hit were thinned out: in the full panel of roughly 83,000, 20% have a hit.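 Cell lines were cultured in 96-well plates, exposed to a single compound concentration, and assessed for percent growth 48 hours later.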 A number with no mark means an inactive call. Calls of active or inactive are those of the source. The calls were made as follows: active = growth percent below 10; inactive = the rest.

Some test systems named below: HCT-15 colon; HT29 colon; SNB-75 CNS; SNB-19 CNS; U251 CNS; PC-3 prostate; SK-MEL-5 melanoma; UACC-62 melanoma; LOX IMVI melanoma; SK-MEL-28 melanoma.
Common to all, as to test: NCI-60 one-dose screen, 48 h (100 = growth as untreated, 0 = no growth, -100 = all killed)
Common to all, as to details: 10 µM

Turning to `Cc1ccc(C(=O)/C=C/c2ccccc2)s1`, the growth in the experiment on HCT-15 colon is 107%; in the experiment on HT29 colon it was 107%; in the experiment with SNB-75 CNS it was 106%; in the experiment on SNB-19 CNS, 99.1%; in the experiment on U251 CNS, 95.8%; with PC-3 prostate, 111%. Besides, the growth with SK-MEL-5 melanoma was 99.9%; in the experiment with UACC-62 melanoma, 97.4%; in the experiment with LOX IMVI melanoma it was 79.1%; in the experiment on SK-MEL-28 melanoma, 114%.
In the case of `CCOC(=O)c1cc(C(=O)c2ccc(Cl)cc2)n2ccc(-c3cc[n+](CC(=O)c4ccc(OC)cc4)cc3)cc12`, the growth was 75.5% in the experiment with HCT-15 colon; -9.81% (active) in the experiment with HT29 colon; 93.2% in the experiment on SNB-75 CNS; 77% in the experiment on SNB-19 CNS; 13.2% in the experiment on U251 CNS; 51.5% in the experiment on PC-3 prostate. The growth in the experiment with SK-MEL-5 melanoma is 98.3%; with UACC-62 melanoma it was 107%; in the experiment with LOX IMVI melanoma, 12.9%; in the experiment on SK-MEL-28 melanoma, 99.6%.
Consider `CCN1CC(CCN2CCOCC2)C(C(c2ccccc2)c2ccccc2)C1=O` (stereo not given), for which the growth in the experiment on HCT-15 colon is 94.1%; with HT29 colon, 102%; in the experiment with SNB-75 CNS, 102%; with SNB-19 CNS, 102%; with U251 CNS, 101%; with PC-3 prostate, 82.7%. The growth was 100% with SK-MEL-5 melanoma, 94.8% in the experiment with UACC-62 melanoma, 97.2% with LOX IMVI melanoma and 116% in the experiment on SK-MEL-28 melanoma.
Consider `O=c1oc2c(cc1-c1ccc(F)cc1)C(O)Oc1ccccc1-2` (stereo not given), for which the growth with HCT-15 colon is 63.4%; in the experiment with HT29 colon, 66.8%; with SNB-75 CNS it was 63.4%; in the experiment on SNB-19 CNS, 95.9%; in the experiment with U251 CNS, 67.4%; with PC-3 prostate, 92.9%. Besides, the growth is 34.8% with SK-MEL-5 melanoma, 44.5% in the experiment on UACC-62 melanoma, 77.8% in the experiment with LOX IMVI melanoma and 88.6% in the experiment on SK-MEL-28 melanoma.
For the compound `O=C1c2ccccc2C(=O)c2c1ccc(C(Br)Br)c2[N+](=O)[O-]`, the growth in the experiment with HCT-15 colon is 38.3%; in the experiment with HT29 colon, 46.1%; in the experiment on SNB-75 CNS it was 109%; in the experiment on SNB-19 CNS it was 60.9%; with U251 CNS, 9.58% (active); in the experiment with PC-3 prostate, 19.2%. In addition, the growth with SK-MEL-5 melanoma is 60.8%; in the experiment on UACC-62 melanoma it was 27.6%; in the experiment on LOX IMVI melanoma, -65.3% (active); in the experiment on SK-MEL-28 melanoma, 102%.
As for `C=C(C)[C@@H]1CC[C@]2(COCCC#N)CC[C@]3(C)[C@H](CC[C@@H]4[C@@]5(C)Cc6c([nH]c7ccccc67)C(C)(C)[C@@H]5CC[C@]43C)[C@@H]12`, the growth was 102% with HCT-15 colon; 89.7% in the experiment with HT29 colon; 90.9% with SNB-75 CNS; 99.1% with SNB-19 CNS; 102% in the experiment with U251 CNS; 92.9% in the experiment with PC-3 prostate. Further, the growth was 98.2% with SK-MEL-5 melanoma, 105% with UACC-62 melanoma, 92.1% with LOX IMVI melanoma and 100% in the experiment with SK-MEL-28 melanoma.
Turning to `CC(=O)N[C@H](C(=O)N[C@@H](CCCNC(=N)N)C(=O)N[C@@H](CCCCN)C(=O)N[C@@H](CCCNC(=N)N)C(=O)NC(C(=O)N[C@@H](CC(C)C)C(=O)N[C@@H](CCCNC(=N)N)C(=O)N[C@@]1(C)CCC/C=C\CCC[C@@](C)(C(=O)N[C@@H](CCCNC(=N)N)C(=O)N[C@@H](CCC(=O)O)C(=O)N[C@@H](CC(C)C)C(=O)N[C@H](C(=O)N[C@@H](CCC(=O)O)C(N)=O)C(C)C)NC(=O)[C@H](CCC(N)=O)NC(=O)[C@H](CC(C)C)NC(=O)[C@H](CC(C)C)NC1=O)[C@@H](C)O)C(C)C` (stereo not given in full), the growth is 16.2% with HCT-15 colon; 26.9% with HT29 colon; -16.4% (active) in the experiment with SNB-75 CNS; 31.7% in the experiment with SNB-19 CNS; -35.7% (active) with U251 CNS; -75.5% (active) with PC-3 prostate. In addition, the growth in the experiment with SK-MEL-5 melanoma is -83.9% (active); with UACC-62 melanoma it was -68.1% (active); in the experiment with LOX IMVI melanoma, 33.2%; in the experiment with SK-MEL-28 melanoma it was -37.7% (active).
Consider `C/C=C/CSC(C)(C)C(=O)NC`, for which the growth in the experiment on HCT-15 colon was 100%; with HT29 colon, 98.1%; in the experiment on SNB-75 CNS it was 92%; with SNB-19 CNS, 101%; with U251 CNS it was 104%; in the experiment on PC-3 prostate, 92.8%. In addition, the growth is 101% with SK-MEL-5 melanoma, 105% with UACC-62 melanoma, 97% with LOX IMVI melanoma and 112% with SK-MEL-28 melanoma.
For `Clc1nc2ccc(Br)cc2cc1-c1nc2ccccc2[nH]1`, the growth in the experiment with HCT-15 colon was 92.3%; with HT29 colon, 106%; in the experiment on SNB-75 CNS it was 42.4%; in the experiment on SNB-19 CNS it was 91%; in the experiment with U251 CNS, 81%; in the experiment on PC-3 prostate, 39.6%. Besides, the growth with SK-MEL-5 melanoma was 84.7%; in the experiment on UACC-62 melanoma it was 90.9%; in the experiment with LOX IMVI melanoma it was 69.5%; in the experiment on SK-MEL-28 melanoma, 105%.
On to `CC(=O)[C@H]1CC[C@]2(C)[C@@H]1CC[C@@H]1[C@@]3(C)CC(CCC#N)(CCC#N)C(=O)C(C)(C)[C@@H]3CC[C@]12C`, for which the growth in the experiment on HCT-15 colon was 100%; in the experiment on HT29 colon, 98.8%; in the experiment on SNB-75 CNS, 84.5%; with SNB-19 CNS, 93.7%; in the experiment with U251 CNS, 102%; in the experiment on PC-3 prostate it was 93.8%. For the same compound, the growth is 86.6% in the experiment with SK-MEL-5 melanoma, 82.4% in the experiment on UACC-62 melanoma, 94.1% in the experiment on LOX IMVI melanoma and 93.9% with SK-MEL-28 melanoma.
`O=C1CC(SC(=S)C2CCCC2=O)C(=O)N1` (stereo not given): the growth with HCT-15 colon is 98.1%; in the experiment with HT29 colon it was 103%; with SNB-75 CNS, 105%; in the experiment with SNB-19 CNS it was 94.7%; with U251 CNS, 97.1%; in the experiment with PC-3 prostate it was 97.1%. Also, the growth in the experiment on SK-MEL-5 melanoma was 103%; in the experiment with UACC-62 melanoma, 102%; with LOX IMVI melanoma, 97.5%; with SK-MEL-28 melanoma it was 113%.
Turning to `C1CN(CC2CCC(CN3CCOCC3)O2)CCO1` (stereo not given), the growth in the experiment on HCT-15 colon was 101%; with HT29 colon, 102%; with SNB-75 CNS, 96.5%; with SNB-19 CNS it was 105%; in the experiment with U251 CNS, 108%; in the experiment with PC-3 prostate, 105%. Moreover, the growth in the experiment on SK-MEL-5 melanoma was 105%; in the experiment with UACC-62 melanoma, 106%; in the experiment with LOX IMVI melanoma, 93.2%; with SK-MEL-28 melanoma it was 105%.
On to `COc1ccc(-c2n[nH]nc2-c2cc(OC)c3c(c2OC)OCO3)cc1`, for which the growth in the experiment on HCT-15 colon is 35.5%; in the experiment with HT29 colon, 4.41% (active); with SNB-75 CNS, 4.8% (active); in the experiment on SNB-19 CNS, 51.8%; in the experiment on U251 CNS it was 13.8%; with PC-3 prostate, 26.3%. Besides, the growth was 6.78% (active) with SK-MEL-5 melanoma, 40.6% in the experiment with UACC-62 melanoma, 37% in the experiment on LOX IMVI melanoma and 63% in the experiment on SK-MEL-28 melanoma.
